Records with an inconclusive call do not appear. The source made the active and inactive calls. How the source made its calls: active means hit-call score of the fitted dose curve at least 0.9, where 1 is the maximum; inconclusive means response in the unintended direction; inactive means score below 0.9.
What follows are compounds tested against human CYP2A6, CYP2A6 (gene 1548) (UniProt P11509) (assay: NVS_ADME_hCYP2A6: NovaScreen (NVS) CYP450-related Enzyme Activity (ADME) Assay for human CYP2A6 (AID 2283099)).
Sequence of human CYP2A6, CYP2A6 (gene 1548) (P11509 whole entry, looked up): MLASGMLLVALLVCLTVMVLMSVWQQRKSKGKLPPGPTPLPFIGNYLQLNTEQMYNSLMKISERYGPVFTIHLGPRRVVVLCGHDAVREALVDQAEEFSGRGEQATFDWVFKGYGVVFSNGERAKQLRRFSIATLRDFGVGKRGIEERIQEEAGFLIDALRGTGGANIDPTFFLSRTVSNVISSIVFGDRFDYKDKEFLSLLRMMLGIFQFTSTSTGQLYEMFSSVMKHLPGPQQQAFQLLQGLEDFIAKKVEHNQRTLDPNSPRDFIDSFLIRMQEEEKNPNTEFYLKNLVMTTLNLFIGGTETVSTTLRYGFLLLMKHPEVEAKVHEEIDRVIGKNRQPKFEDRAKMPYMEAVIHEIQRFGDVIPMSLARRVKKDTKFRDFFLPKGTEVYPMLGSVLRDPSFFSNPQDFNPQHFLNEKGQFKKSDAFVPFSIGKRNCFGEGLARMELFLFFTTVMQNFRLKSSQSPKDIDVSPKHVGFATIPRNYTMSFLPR
Procedure: NVS_ADME_hCYP2A6 is a biochemical, single-readout assay that uses extracted gene-proteins from insect cells in a cell-free assay. Measurements were taken 0.5 hour after chemical dosing in a 96-well plate.NVS_ADME_hCYP2A6 is one of one assay component(s) measured or calculated from the NVS_ADME_hCYP2A6 assay. It is designed to make measurements of enzyme activity, a form of enzyme reporter, as detected with fluorescence intensity signals by Fluorescence technology.Data from the assay component NVS_ADME_hCYP2A6 was analyzed into 1 assay endpoint. This assay endpoint, NVS_ADME_hCYP2A6, was analyzed in the positive analysis fitting direction relative to Acetonitrile as the negative control and baseline of activity. Using a type of enzyme reporter, loss-of-signal activity can be used to understand changes in the enzymatic activity as they relate to the gene CYP2A6. Furthermore, this assay endpoint can be referred to as a primary readout, because this assay has produced multiple assay endpoints where this one serves a enzymatic activity function. To generalize the intended target to other relatable targets, this assay endpoint is annotated to the cyp intended target family, where the subfamily is xenobiotic metabolism.
Binding assays used specific radioligands (tritiated, iodinated) with non-radioactive competitive displacement ligands in agonist or antagonist protocols (as indicated) and various reference compounds and inhibitors to titrate specific binding to receptors and transporters. Most enzyme assays (CYPs, kinases, phosphatases, proteases, HDACs) used recombinant protein and specific substrates (fluorescence mostly, some colorimetric and radioactive) and inhibitors, followed by a biochemical separation of substrate and product. All assays for the biochemical HTS were initially run in duplicate at a single concentration (10 uM for CYP450 assays and 25 uM for all others). Assay-chemical combinations meeting a pre-defined threshold (e.g., 30% inhibition and other criteria defined below) were then run in singleton concentration-response format with maximum concentration of 20 uM for CYPs and 50 uM for all others. Each assay was run with positive and negative controls, and concurrent controls on every plate. The follow-up (secondary) screen tested active chemical-pairs in concentration series, as well as a few additional assays not tested in the primary screen, some selected negative inactives, and several cases re-run in the concentration series for confirmatory purposes.

| Compound | AC50 | outcome |
| --- | --- | --- |
| [Cl-].[Cl-].[Hg+2] | 14.8 µM (active) |  |
| Cc1cc(N=Nc2ccccc2C)ccc1N |  | inactive |
| C[N+](C)(C)CC1CO1 (configuration not stated) |  | inactive |
| CCCCCCCCn1sccc1=O | 4.74 µM (active) |  |
| O=[N+]([O-])C(Br)(CO)CO |  | inactive |
| Nc1ccc(N=Nc2ccccc2)cc1 |  | inactive |
| O=C(N[C@H](c1ccccc1)[C@@H]1CN2CCC1CC2)c1c(Cl)ccc(C(F)(F)F)c1Cl |  | inactive |
| CC(C)(OOC(C)(C)c1ccccc1)c1ccccc1 |  | inactive |
| Cc1cccc(N)c1N |  | inactive |
| CCOC(=O)[C@]1(c2ccccc2)Oc2ccccc2[C@@H]1N |  | inactive |
| Nc1ccc([N+](=O)[O-])cc1 | 8.46 µM (active) |  |
| Clc1ccccc1Cl |  | inactive |

Reference: PubChem BioAssay (EPA / NIEHS)
